# Results reported in PubChem BioAssay (NCI).
# About 79,000 compounds went through this panel and 15% of them were active in at least one assay; those are over-represented in the sample as a whole. Values without a mark were called inactive. Active and inactive are the calls of the source. No stated cut-off is given here; in the data, active means growth inhibition above about 70%; inactive means the rest.
# Key:
# [1] = NCI Yeast Anticancer Drug Screen. Data for the mlh1 strain (AID 171);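 further: 0% = growth of vehicle-treated control cultures of the same strain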; conditions: S. cerevisiae mlh1 strain growth inhibition, hits give high values
# Summary of the method: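 Here the genetically defined yeast mutant is grown with each compound, and the extent to which its growth falls below that of vehicle-exposed cells is reported.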
# [2] = NCI Yeast Anticancer Drug Screen. Data for the sgs1 strain (AID 173);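 further: 0% = growth of vehicle-only control cultures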; conditions: S. cerevisiae sgs1 mutant, hits give high values
# Summary of the method: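 Relative growth inhibition, referenced to vehicle, was determined in a yeast strain with a defined alteration affecting DNA damage repair or cell cycle control after compound exposure.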
# [3] = NCI Yeast Anticancer Drug Screen. Data for the mlh1 rad18 strain (AID 175); conditions: S. cerevisiae mlh1 rad18 strain growth inhibition, hits give high values
# Summary of the method: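 In this whole-cell yeast screen, a strain with altered DNA damage repair is challenged with compound, and its growth is measured against matched vehicle-treated controls.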
# [4] = NCI Yeast Anticancer Drug Screen. Data for the rad18 strain (AID 177); conditions: S. cerevisiae rad18 mutant growth inhibition, hits give high values
# Summary of the method: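 Screen uses a yeast strain with a defined lesion in DNA damage repair; compound effect is read as loss of growth compared to untreated vehicle cultures.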
# [5] = NCI Yeast Anticancer Drug Screen. Data for the rad52 strain (AID 147);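 further: 0% = growth of vehicle-treated control cultures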; conditions: S. cerevisiae rad52 mutant growth inhibition, hits give high values
# Summary of the method: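 Measured: yeast growth inhibition. System: strain with a defined DNA damage repair alteration. Reference: vehicle-treated control cultures.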
# [6] = NCI Yeast Anticancer Drug Screen. Data for the wt1 strain (AID 149);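 further: 0% = growth of vehicle-treated wt1 cultures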; conditions: S. cerevisiae wt1 strain (SPY 50644) growth inhibition, hits give high values
# Summary of the method: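 wt1 strain grown with compound or vehicle; inhibition taken from the growth difference.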
# [7] = NCI Yeast Anticancer Drug Screen. Data for the rad50EPP+ strain (AID 151);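 further: 0% = growth of vehicle-treated control cultures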; conditions: S. cerevisiae rad50 mutant strain, hits give high values
# Summary of the method: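 One strain with a rad50 alteration (rad50EPP+) was compound-treated, its growth then compared to that of vehicle controls.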
# [8] = NCI Yeast Anticancer Drug Screen. Data for the rad50 strain (AID 155);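 further: 0% = growth of vehicle-only cultures of the same strain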; conditions: S. cerevisiae rad50 strain growth inhibition, hits give high values
# Summary of the method: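 DNA repair mutant yeast, compound exposure, growth read-out; inhibition is taken relative to vehicle.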
# [9] = NCI Yeast Anticancer Drug Screen. Data for the mec2-1 strain (AID 157); conditions: S. cerevisiae mec2-1 strain, hits give high values
# Summary of the method: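 Test agents were screened against the mec2-1 yeast strain, with defined DNA repair or cell cycle alteration. Growth was scored as inhibition against vehicle-only controls.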
# [10] = NCI Yeast Anticancer Drug Screen. Data for the rad14 strain (AID 159);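 further: 0% = growth of vehicle-treated control cultures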; conditions: S. cerevisiae rad14 strain growth inhibition, hits give high values
# Summary of the method: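 DNA repair-defective yeast, compound-exposed; % growth inhibition derived by comparison with vehicle-treated controls.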
# [11] = NCI Yeast Anticancer Drug Screen. Data for the sgs1 mgt1 strain (AID 161);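 further: 0% = growth of cultures given vehicle only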; conditions: S. cerevisiae sgs1 mgt1 strain, hits give high values
# Summary of the method: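 Genetically altered yeast, compound exposure, growth inhibition relative to vehicle.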
# [12] = NCI Yeast Anticancer Drug Screen. Data for the CLN2oe strain (AID 163);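 further: 0% = growth of vehicle-only control cultures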; conditions: S. cerevisiae CLN2oe strain, hits give high values
# Summary of the method: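 Here, growth inhibition in a cell-cycle-altered yeast strain after compound exposure was quantified against vehicle control growth.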
# [13] = NCI Yeast Anticancer Drug Screen. Data for the cln2 rad14 strain (AID 165);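 further: 0% = growth equal to vehicle treated cultures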; conditions: S. cerevisiae cln2 rad14 strain, hits give high values
# Summary of the method: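 Growth of compound-exposed yeast (cln2 rad14 genotype) measured and expressed as inhibition relative to vehicle.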
# [14] = NCI Yeast Anticancer Drug Screen. Data for the bub3 strain (AID 167); conditions: S. cerevisiae bub3 mutant strain, hits give high values
# Summary of the method: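 In this screen, a yeast mutant lacking normal mitotic checkpoint function is challenged with compound. Relative growth versus vehicle gives the inhibition value.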
# [15] = NCI Yeast Anticancer Drug Screen. Data for the wt2 strain (AID 169);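 further: 0% = growth of vehicle-treated yeast cultures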; conditions: S. cerevisiae wt2 strain growth inhibition, hits give high values
# Summary of the method: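 Genetically defined yeast strains from a DNA-repair/cell-cycle panel were used. Compound-exposed yeast growth was measured, and the inhibition was calculated relative to vehicle treatment.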
# [16] = at 5.0 µM (retest, dose inferred, filed as 0.5)
# [17] = at 50.0 µM (retest, dose inferred, filed as 5.0)
smiles,measurement,setting,value
O=C1OC2C(O)COC2(OCc2c[nH]c3ccccc23)C1O (stereo unspecified) (tested in a mixture with another compound),growth inhibition,[1]; at 1.2 µM,-1%
same,growth inhibition,[1]; at 3.7 µM,-2%
same,growth inhibition,[1]; at 11.0 µM,-2%
same,growth inhibition,[1]; at 33.0 µM,11%
same,growth inhibition,[1]; at 100.0 µM,87% (active)
same,growth inhibition,[2]; at 1.2 µM,-1%
same,growth inhibition,[2]; at 3.7 µM,0%
same,growth inhibition,[2]; at 11.0 µM,3%
same,growth inhibition,[2]; at 33.0 µM,43%
same,growth inhibition,[2]; at 100.0 µM,92% (active)
same,growth inhibition,[3]; [16],-3%
same,growth inhibition,[3]; [17],26%
same,growth inhibition,[3]; at 50.0 µM,88.9% (active)
same,growth inhibition,[4]; at 1.2 µM,0%
same,growth inhibition,[4]; at 3.7 µM,2%
same,growth inhibition,[4]; at 11.0 µM,9%
same,growth inhibition,[4]; at 33.0 µM,68%
same,growth inhibition,[4]; at 100.0 µM,96% (active)
CN(C)CC1CCCc2ccccc2C1=O (stereo unspecified),growth inhibition,[5]; at 1.2 µM,-43%
same,growth inhibition,[5]; at 3.7 µM,-39%
same,growth inhibition,[5]; at 11.0 µM,-41%
same,growth inhibition,[5]; at 33.0 µM,2%
same,growth inhibition,[5]; at 100.0 µM,76% (active)
same,growth inhibition,[6]; at 1.2 µM,1%
same,growth inhibition,[6]; at 3.7 µM,-11%
same,growth inhibition,[6]; at 11.0 µM,-1%
same,growth inhibition,[6]; at 33.0 µM,9%
same,growth inhibition,[6]; at 100.0 µM,53%
same,growth inhibition,[7]; at 1.2 µM,6%
same,growth inhibition,[7]; at 3.7 µM,-4%
same,growth inhibition,[7]; at 11.0 µM,26%
same,growth inhibition,[7]; at 33.0 µM,76% (active)
same,growth inhibition,[7]; at 100.0 µM,97% (active)
same,growth inhibition,[8]; at 1.2 µM,-5%
same,growth inhibition,[8]; at 3.7 µM,-2%
same,growth inhibition,[8]; [16],-14%
same,growth inhibition,[8]; at 11.0 µM,5%
same,growth inhibition,[8]; at 33.0 µM,41%
same,growth inhibition,[8]; [17],40%
same,growth inhibition,[8]; at 50.0 µM,66.2%
same,growth inhibition,[8]; at 100.0 µM,91% (active)
same,growth inhibition,[9]; at 1.2 µM,-4%
same,growth inhibition,[9]; at 3.7 µM,-12%
same,growth inhibition,[9]; [16],-11%
same,growth inhibition,[9]; at 11.0 µM,-7%
same,growth inhibition,[9]; at 33.0 µM,20%
same,growth inhibition,[9]; [17],-2%
same,growth inhibition,[9]; at 50.0 µM,23.4%
same,growth inhibition,[9]; at 100.0 µM,85% (active)
same,growth inhibition,[10]; at 1.2 µM,-6%
same,growth inhibition,[10]; at 3.7 µM,-13%
same,growth inhibition,[10]; at 11.0 µM,3%
same,growth inhibition,[10]; at 33.0 µM,12%
same,growth inhibition,[10]; at 100.0 µM,81% (active)
same,growth inhibition,[11]; [16],-1%
same,growth inhibition,[11]; [17],22%
same,growth inhibition,[11]; at 50.0 µM,50.3%
same,growth inhibition,[12]; at 1.2 µM,-7%
same,growth inhibition,[12]; at 3.7 µM,1%
same,growth inhibition,[12]; at 11.0 µM,22%
same,growth inhibition,[12]; at 33.0 µM,14%
same,growth inhibition,[12]; at 100.0 µM,89% (active)
same,growth inhibition,[13]; [16],-10%
same,growth inhibition,[13]; [17],20%
same,growth inhibition,[13]; at 50.0 µM,5.05%
same,growth inhibition,[14]; at 1.2 µM,24%
same,growth inhibition,[14]; at 3.7 µM,23%
same,growth inhibition,[14]; [16],-25%
same,growth inhibition,[14]; at 11.0 µM,19%
same,growth inhibition,[14]; at 33.0 µM,28%
same,growth inhibition,[14]; [17],40%
same,growth inhibition,[14]; at 50.0 µM,32.3%
same,growth inhibition,[14]; at 100.0 µM,95% (active)
same,growth inhibition,[15]; at 1.2 µM,-32%
same,growth inhibition,[15]; at 3.7 µM,-31%
same,growth inhibition,[15]; at 11.0 µM,-36%
same,growth inhibition,[15]; at 33.0 µM,-1%
same,growth inhibition,[15]; at 100.0 µM,76% (active)
same,growth inhibition,[1]; at 1.2 µM,23%
same,growth inhibition,[1]; at 3.7 µM,28%
same,growth inhibition,[1]; at 11.0 µM,29%
same,growth inhibition,[1]; at 33.0 µM,76% (active)
same,growth inhibition,[1]; at 100.0 µM,95% (active)
same,growth inhibition,[2]; at 1.2 µM,-15%
same,growth inhibition,[2]; at 3.7 µM,-12%
same,growth inhibition,[2]; at 11.0 µM,12%
same,growth inhibition,[2]; at 33.0 µM,32%
same,growth inhibition,[2]; at 100.0 µM,84% (active)
same,growth inhibition,[4]; at 1.2 µM,-14%
same,growth inhibition,[4]; at 3.7 µM,7%
same,growth inhibition,[4]; at 11.0 µM,2%
same,growth inhibition,[4]; at 33.0 µM,38%
same,growth inhibition,[4]; at 100.0 µM,85% (active)
CN(NC(=O)/C(=C/c1ccc(O)cc1)NC(=O)c1ccccc1)c1ccnc2cc(Cl)ccc12,growth inhibition,[5]; at 1.2 µM,2%
same,growth inhibition,[5]; at 3.7 µM,9%
same,growth inhibition,[5]; at 11.0 µM,35%
same,growth inhibition,[5]; at 33.0 µM,60%
same,growth inhibition,[5]; at 100.0 µM,79% (active)
same,growth inhibition,[6]; at 1.2 µM,3%
same,growth inhibition,[6]; at 3.7 µM,4%
same,growth inhibition,[6]; at 11.0 µM,11%
same,growth inhibition,[6]; at 33.0 µM,40%
same,growth inhibition,[6]; at 100.0 µM,69%
same,growth inhibition,[7]; at 1.2 µM,-2%
same,growth inhibition,[7]; at 3.7 µM,3%
same,growth inhibition,[7]; at 11.0 µM,14%
same,growth inhibition,[7]; at 33.0 µM,34%
same,growth inhibition,[7]; at 100.0 µM,42%
same,growth inhibition,[8]; at 1.2 µM,-2%
same,growth inhibition,[8]; at 3.7 µM,-4%
same,growth inhibition,[8]; [16],6%
same,growth inhibition,[8]; at 11.0 µM,15%
same,growth inhibition,[8]; at 33.0 µM,68%
same,growth inhibition,[8]; [17],20%
same,growth inhibition,[8]; at 50.0 µM,80.1% (active)
same,growth inhibition,[8]; at 100.0 µM,81% (active)
same,growth inhibition,[9]; at 1.2 µM,1%
same,growth inhibition,[9]; at 3.7 µM,4%
same,growth inhibition,[9]; [16],15%
same,growth inhibition,[9]; at 11.0 µM,12%
same,growth inhibition,[9]; at 33.0 µM,44%
same,growth inhibition,[9]; [17],2%
same,growth inhibition,[9]; at 50.0 µM,46.9%
same,growth inhibition,[9]; at 100.0 µM,72% (active)
same,growth inhibition,[10]; at 1.2 µM,0%
same,growth inhibition,[10]; at 3.7 µM,2%
same,growth inhibition,[10]; at 11.0 µM,13%
same,growth inhibition,[10]; at 33.0 µM,38%
same,growth inhibition,[10]; at 100.0 µM,60%
same,growth inhibition,[11]; [16],9%
same,growth inhibition,[11]; [17],9%
same,growth inhibition,[11]; at 50.0 µM,51.1%
same,growth inhibition,[12]; at 1.2 µM,6%
same,growth inhibition,[12]; at 3.7 µM,3%
same,growth inhibition,[12]; at 11.0 µM,13%
same,growth inhibition,[12]; at 33.0 µM,39%
same,growth inhibition,[12]; at 100.0 µM,65%
same,growth inhibition,[13]; [16],-3%
same,growth inhibition,[13]; [17],2%
same,growth inhibition,[13]; at 50.0 µM,-2.45%
same,growth inhibition,[14]; at 1.2 µM,-1%
same,growth inhibition,[14]; at 3.7 µM,4%
same,growth inhibition,[14]; [16],21%
same,growth inhibition,[14]; at 11.0 µM,16%
same,growth inhibition,[14]; at 33.0 µM,43%
same,growth inhibition,[14]; [17],65%
same,growth inhibition,[14]; at 50.0 µM,55.1%
same,growth inhibition,[14]; at 100.0 µM,68%
same,growth inhibition,[15]; at 1.2 µM,-3%
same,growth inhibition,[15]; at 3.7 µM,-1%
same,growth inhibition,[15]; at 11.0 µM,11%
same,growth inhibition,[15]; at 33.0 µM,47%
same,growth inhibition,[15]; at 100.0 µM,70% (active)
same,growth inhibition,[1]; at 1.2 µM,1%
same,growth inhibition,[1]; at 3.7 µM,4%
same,growth inhibition,[1]; at 11.0 µM,21%
same,growth inhibition,[1]; at 33.0 µM,64%
same,growth inhibition,[1]; at 100.0 µM,81% (active)
same,growth inhibition,[2]; at 1.2 µM,2%
same,growth inhibition,[2]; at 3.7 µM,4%
same,growth inhibition,[2]; at 11.0 µM,14%
same,growth inhibition,[2]; at 33.0 µM,67%
same,growth inhibition,[2]; at 100.0 µM,83% (active)
same,growth inhibition,[3]; [16],1%
same,growth inhibition,[3]; [17],2%
same,growth inhibition,[3]; at 50.0 µM,80.3% (active)
same,growth inhibition,[4]; at 1.2 µM,1%
same,growth inhibition,[4]; at 3.7 µM,7%
same,growth inhibition,[4]; at 11.0 µM,45%
same,growth inhibition,[4]; at 33.0 µM,78% (active)
same,growth inhibition,[4]; at 100.0 µM,87% (active)
